Compound activity deposited in PubChem BioAssay by National Center for Advancing Translational Sciences (NCATS).
Rows were chosen to be rich in hits. Some 4.7% of all compounds tested hit in one or more screens of this group.
D1 PAM = human D1 dopamine receptor positive modulation; HEK293 TREx D1 cells, calcium flux, dopamine EC20 potentiation; P21728; potentiation, % at 10 µM; 360,000 tested, 0.036% active; in the data active = potentiation above about 30%; also: 0% is about no effect
Target sequence (P21728 whole entry, looked up): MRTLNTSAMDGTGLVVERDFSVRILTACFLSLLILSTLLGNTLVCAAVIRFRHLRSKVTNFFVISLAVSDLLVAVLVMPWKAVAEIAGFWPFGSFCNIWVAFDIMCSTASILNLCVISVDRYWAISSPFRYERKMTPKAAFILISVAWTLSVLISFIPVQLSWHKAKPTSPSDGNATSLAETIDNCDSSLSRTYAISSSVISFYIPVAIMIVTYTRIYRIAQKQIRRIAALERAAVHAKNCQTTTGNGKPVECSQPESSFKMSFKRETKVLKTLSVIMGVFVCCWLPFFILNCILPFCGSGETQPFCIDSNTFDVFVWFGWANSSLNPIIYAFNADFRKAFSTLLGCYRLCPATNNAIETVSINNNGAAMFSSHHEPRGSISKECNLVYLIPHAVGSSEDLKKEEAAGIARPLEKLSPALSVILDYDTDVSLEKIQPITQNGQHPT
D1 agonist = agonists of human D1 dopamine receptor. P21728. HEK293 T-REx D1 cells, calcium flux, agonist mode. activation, % at 2 µM. 360,000 tested, 1% active; also: 0% is about no effect
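Agonism was scored from calcium flux recorded over 180 s (1 read/s) after pintool compound addition, following a 10-cycle baseline. Cells were inducible force-coupled HEK293 TREx D1, plated overnight at 30 C and loaded with no-wash calcium dye.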
D1 antag = human D1 dopamine receptor antagonism | HEK293 TREx D1 cells, calcium flux, dopamine EC80; active compounds read low | 360,000 tested, 3.2% active | AID 504652 | P21728 | activity change, negative = inhibition, % at 10 µM; in the data active = activity change below about -30%; also: % is scaled to controls: 0 for no effect and ±100 for the full control effect
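Tetracycline-induced HEK293 Trex D1 cells, force-coupled to calcium, dye-loaded; compounds added and read 180 s, then EC80 dopamine added and calcium flux tracked kinetically another 180 s.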
TRHR enhancer = allosteric enhancers of human TRH receptor | enhancement, % at 2 µM | AID 493056 | TRHR cells, fluo-8 calcium fluorescence, EC20 TRH enhancement | P34981 | 360,000 tested, 0.66% active; in the data active = enhancement above about 30%; also: 0% is about no effect
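TRHR-expressing cells loaded with fluo-8 calcium dye were read kinetically (ex 480/em 530) during compound addition, then stimulated with an EC20 of TRH (10 nM final). Enhancement of the Gq-mediated intracellular calcium response was scored.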
TRHR ag = agonists of human TRH receptor; activation, % at 2 µM; 360,000 tested, 0.18% active; AID 493084; TRHR cells, calcium flux fluo-8, FDSS agonist mode; also: 0% is about no effect
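Agonist-mode FDSS calcium read (Ex 480/Em 530, 1 s cycles) in 1536-well TRHR cells with fluo-8 dye, after 10-cycle baseline and 23 nL compound addition; TRH at EC20 (10 nM final) added afterwards for the enhancer phase.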
An asterisk follows results filed as active; . = no result given. Rule as the data show it, unless noted: active = activation above about 30%; inactive = the rest.

SMILES	D1 PAM	D1 agonist	D1 antag	TRHR enhancer	TRHR ag
COc1cc(OC)c(NC(=O)C2CCCN(c3ncnc4c3nc3n4CCCCC3)C2)cc1Cl (stereo not drawn)	1.2	0.3	-23.1	33.1*	-0.7
CCOc1ccccc1NC(=O)CSc1nc2c([nH]c3ccccc32)c(=O)n1-c1ccccc1	-1.9	1.0	1.2	-1.4	-0.1
Oc1c(C(c2ccc(Cl)cc2Cl)N2CCN(c3ccccc3)CC2)sc2nc(-c3ccco3)nn12 (stereo not drawn)	7.8	0.0	.	13.1	-0.1
O=S(=O)(c1cccc(Cl)c1)c1nnn2c1nc(NC1CCCCCC1)c1sccc12	-5.2	1.3	-11.3	7.7	-0.3
O=C(NCc1ccc(Cl)cc1)c1cccc(NC(=O)c2ccccc2)c1	-4.5	2.6	-34.4*	-8.9	-0.1
CC(=O)N1CCCc2cc(S(=O)(=O)NCc3ccc(C)cc3)ccc21	-14.4	10.9	-37.3*	6.5	-0.5
CCOc1cc(C(=O)NCCC(=O)N2CCC3(CC2)NCCc2[nH]cnc23)cc(OCC)c1OCC	-5.6	2.3	-10.4	-6.6	0.8
Cc1cc(OCC(=O)OCC(=O)Nc2ccc(Cl)cn2)ccc1Cl	0.2	2.7	-8.6	0.6	0.3
Cn1c(SCc2ccc(F)cc2)nc2ccc(C(=O)NCc3ccc(Cl)cc3)cc21	-5.0	11.5	-5.6	0.9	-0.2
COc1ccc(-n2c(/C=C/c3c(C)[nH]c4ccccc34)nc3ccccc3c2=O)cc1	-2.4	0.5	-57.4*	-1.3	-1.8
CCCOc1ccc(CCc2n[nH]c(=S)n2Cc2ccccc2)cc1	-2.8	3.7	-43.3*	-2.8	-0.2
CN(C)/C=c1\sc2c(C#N)cc(C(=O)c3ccc(Br)cc3)n2c1=O	-6.0	-0.7	-50.7*	-5.3	1.5
Cc1ccc(OCC(=O)Nc2ccc(N3CCCC3)cc2)cc1C	-9.7	-0.2	7.8	1.6	-0.3
CCCCc1cc(=O)oc2c(C)c(OCC(=O)N3CCC(C(=O)O)(c4ccccc4)CC3)ccc12	-1.5	0.9	-4.7	2.5	-0.2
COc1ccc(S(=O)(=O)c2nnn(-c3cc(Cl)c(OC)cc3OC)c2C)cc1	-3.6	61.1*	7.2	10.2	5.0
O=[N+]([O-])c1cccc(-c2nc(-c3cccs3)c(-c3cccs3)[nH]2)c1	-8.5	1.7	-35.6*	3.6	-0.9
CCc1ccc(OCC(=O)Nc2ccc(S(=O)(=O)N3CCOCC3)cc2)cc1	-0.9	44.2*	-1.2	-5.9	1.6
COc1cccc(/C=N/NC(=O)c2ccc(-c3ccccc3)cc2)c1O	1.0	3.6	-6.3	9.5	3.1
Cc1ccc(S(=O)(=O)NC(C)C(=O)OCC(=O)N(C)c2ccccc2)cc1 (stereo not drawn)	-10.3	0.0	-31.3*	6.5	-0.3
CC(NC(=O)c1ccc(Br)cc1Br)c1ccccc1 (stereo not drawn)	0.9	9.7	0.2	10.0	-2.3
CCc1nc(N2CCN(C(=O)CCl)CC2)c2c3c(sc2n1)CC(C)CC3 (stereo not drawn)	-6.3	1.3	7.5	6.3	-0.1
O=C(Nc1nc2c(s1)CCCC2)c1cc(-c2ccccc2)nc2ccccc12	5.0	31.9*	9.5	-4.5	0.7
Cc1ccc(-n2c(C)cc(/C=N/NC(=O)Cn3c4ccccc4c(=O)c4ccccc43)c2C)cc1	5.5	1.1	7.3	32.6*	-0.6
Cn1cnnc1SCC(=O)Nc1ccccc1	-0.7	2.1	3.6	5.6	1.2
Cc1ccc(CNC(=O)/C(C#N)=C\c2ccc(N(C)C)cc2)cc1	-2.1	17.5	3.3	-7.0	2.0
SMILES	D1 PAM	D1 agonist	D1 antag	TRHR enhancer	TRHR ag
O=C(Nc1ccc(N2CCOCC2)c(Cl)c1)c1ccco1	-14.0	3.0	-33.7*	5.2	-0.7
CCN(CC)C(=O)Cn1cc(C(=O)C(=O)NCCc2ccc(S(N)(=O)=O)cc2)c2ccccc21	-12.8	1.5	-74.4*	-3.5	0.5
COc1cc(CCC(=O)OCC(=O)Nc2c(C)cccc2C(C)C)cc(OC)c1OC	-7.8	1.4	-0.8	-2.3	-0.3
CCCn1c(-c2nonc2N)nc2ccccc21	-7.3	0.9	-61.9*	-4.0	0.3
COc1ccc(/C=C2\CCC/C(=C\C=N\N(C)C)C2=O)cc1	-2.0	13.5	-35.1*	-9.0	1.1
COc1ccc(-c2ccc3c(c2)S(=O)(=O)c2cccc(C(=O)NC4CCCCC4)c2C3=O)cc1OC	0.9	2.0	10.9	0.5	0.7
CCCCN1CC(c2nc3ccccc3n2CCCCOc2cc(C)ccc2C)CC1=O (stereo not drawn)	-2.4	11.8	-9.6	4.7	-1.0
CCN1CCN(C(=O)c2cc3cc([N+](=O)[O-])ccc3oc2=O)CC1	-11.0	0.1	-36.2*	-0.6	0.8
CCOCCCNC(=O)Cn1cc2c(n1)-c1c(oc(C(=O)N3CCCC3)c1C)CC2	-3.6	3.8	-32.2*	27.0	0.3
Cc1cc(C)nc(SCC(=O)c2ccc(O)c(O)c2)n1	-8.5	5.7	1.5	-1.8	-0.3
O=C(CN1CCN(Cc2ccccc2Cl)C1=O)NCCc1ccc(Cl)cc1	-1.1	2.9	-33.3*	-7.7	-1.1
COC(=O)c1cc(S(=O)(=O)Nc2nn(C)c3ccccc23)oc1C	-5.7	-0.4	-4.4	0.3	0.1
Cc1ccc(CNS(=O)(=O)c2cc3c4c(c2)CCN4C(=O)CC3)cc1	-3.8	6.8	-17.0	-7.6	-0.2
Cc1cc(Cl)ccc1OC(C)C(=O)NCCCn1ccnc1 (stereo not drawn)	-8.6	7.4	-35.3*	-3.0	0.2
CC(C)c1ccc(OC(=O)c2cccc(S(=O)(=O)N3CCN(C)CC3)c2)cc1	-12.0	8.6	-28.4	14.8	-0.8
CCOc1ccc(N2C(=O)C3C4C=CC(CC4)C3C2=O)c([N+](=O)[O-])c1 (stereo not drawn)	-4.7	-0.5	-14.4	-3.2	-0.4
Nc1nonc1-n1nnc(C(=O)N/N=C/c2ccoc2)c1-c1ccccc1	-7.0	35.4*	17.4	10.1	1.2
O=C(CCCC(=O)OCC(=O)c1cccs1)Nc1ccc(Oc2ccccc2)cc1	-7.5	19.2	-41.7*	13.0	-0.8
CC(C)NC(=S)NC(=O)/C=C/c1ccc(F)cc1	-12.1	1.8	-81.0*	0.8	0.8
CC(=O)N1CCCc2ccc(NS(=O)(=O)c3cccc(Cl)c3)cc21	0.5	7.4	1.3	3.5	0.2
CC(C)N1C(=O)S/C(=C\c2ccc(-c3ccc(Cl)c(C(=O)O)c3)o2)C1=O	-3.9	2.4	5.1	5.4	-2.1
CCCCN1C(=O)C2(NNc3ccccc3O2)c2ccccc21 (stereo not drawn)	-2.0	74.2*	.	-15.2	13.8
COc1ccccc1N1CCN(Cc2ccco2)CC1	-1.6	3.0	4.1	0.1	0.0
